# According to PubChem BioAssay (NCATS):
# Records with an inconclusive call do not appear. The source made the active and inactive calls. The call rests on the fitted dose curve; in most records, active means well fitted inhibition curve with a large enough effect; inconclusive means small, poorly fitted or top-dose-only effect; inactive means flat fitted curve, though single readings scatter.
# Tested on: HaCat
# Experiment: Cytotoxic Profiling of Annotated Libraries Using Quantitative High-Throughput Screening (AID 1296008); further: nearly all actives have a fitted effect of over 60% in size
# Conditions: Five cell lines viability, CellTiter-Glo ATP luminescence, 48-72 h; max response: hits give low values
# Method in brief: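 Compounds were pin-transferred onto cells and incubated 48 or 72 hr at 37 degree Celsius, 95% humidity. CellTiter-Glo was added, plates sat 10 min at room temperature, then ATP-coupled luminescence was imaged as the viability read-out.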
# On the % scale 0 is the no-effect control and ±100 the full control effect.
row,SMILES,max response
1,C/C(=C\CCC1(C)C2CCC(C2)C1(C)O)C(=O)O (centres undefined),0.481% (inactive)
2,CC(=O)O[C@@H]1c2c3c(cc(O)c2C(=O)O[C@@H]1C)O[C@@]1(C)[C@@H](O)C[C@H]2C(C)(C)C(=O)C=C[C@]2(C)[C@@H]1C3,3.68% (inactive)
3,COc1ccccc1Oc1ccc(N(Cc2cccnc2)S(=O)(=O)CC(F)(F)F)cc1,0.0707% (inactive)
4,CC(C)C(NC(=O)c1ccc2ccccc2n1)C(=O)NC(CC(=O)O)C(=O)COc1c(F)cccc1F (centres undefined),-3.62% (inactive)
5,CC(C)=CCC[C@](C)(O)[C@H]1CC[C@]2(C)[C@@H]1[C@H](O)CC1[C@@]3(C)CC[C@H](O)C(C)(C)C3[C@@H](O[C@@H]3O[C@H](CO)[C@@H](O)[C@H](O)[C@H]3O[C@@H]3OC[C@@H](O)[C@H](O)[C@H]3O)C[C@]12C (some centres undefined),-1.39% (inactive)
6,C=CC[C@]12C[C@@H](OC)C(=O)C(OC)=C1O[C@@H](c1cc(OC)c3c(c1)OCO3)[C@@H]2C,-13.8% (inactive)
7,CC(C)O[C@@H]1O[C@H](CO)[C@@H](O)[C@H](O)[C@H]1O,4.48% (inactive)
8,C[C@@H]1CN(Cc2ncccn2)C[C@H]1c1nc2c(cnn2C2CCOCC2)c(=O)[nH]1,0.321% (inactive)
9,CN[C@H](CC(C)C)C(=O)N[C@H]1C(=O)N[C@@H](CC(N)=O)C(=O)N[C@H]2C(=O)N[C@H]3C(=O)N[C@H](C(=O)N[C@H](C(=O)O)c4cc(O)cc(O)c4-c4cc3ccc4O)[C@H](O[C@H]3C[C@](C)(N)[C@@H](O)[C@H](C)O3)c3ccc(c(Cl)c3)Oc3cc2cc(c3O[C@@H]2O[C@H](CO)[C@@H](O)[C@H](O)[C@H]2O[C@H]2C[C@](C)(NCc3ccc(-c4ccc(Cl)cc4)cc3)[C@@H](O)[C@H](C)O2)Oc2ccc(cc2Cl)[C@H]1O,-0.936% (inactive)
10,C=C1CC[C@H]2[C@@](C)(CCC(O)[C@@]2(C)CO)[C@@H]1CCC1=CCOC1=O (some centres undefined),-3.43% (inactive)
11,CC1CCC2(C=O)C(CO)=CCCC2C1(C)CC(=O)O (centres undefined),-1.16% (inactive)
12,C=CC1(C)C=C2CCC3C(C)(C)C(O[C@@H]4O[C@@H](CO)[C@H](O)[C@H]4O)CCC3(C)C2CC1O[C@@H]1O[C@H](C)[C@H](O)[C@H](O)[C@H]1O (some centres undefined),4.85% (inactive)
13,C/C(=C\CC[C@@H](C)[C@H]1CC(O)[C@@]2(C)C3CC[C@H]4C(C)(C)[C@@H](OC5OCC(O)C(O)C5OC5OC(CO)C(O)C(O)C5O)CC[C@@]45C[C@@]35CC(O)[C@]12C)C(=O)O (some centres undefined),-0.726% (inactive)
14,CC(C)(C)NCCCNC(=O)c1cccc(Br)c1,4.1% (inactive)
15,CC(=O)OC1C[C@]2(C)C(O)CC(C)=C[C@H](OC(=O)c3ccc(O)cc3)C2[C@]1(O)C(C)C (some centres undefined),-0.241% (inactive)
16,C=C1CC[C@@H]2[C@](C)(CO[C@@H]3O[C@H](CO)[C@@H](O)[C@H](O)[C@H]3O)[C@H](O)CC[C@@]2(C)[C@@H]1C/C=C1/C(=O)OC[C@H]1O,3.39% (inactive)
17,COC(=O)/C=C/C12COC(C)(C)C1C(O)C(OC(C)=O)C1(C)C2CCC2(C)C(c3ccoc3)OC(=O)C3OC321 (centres undefined),-1.09% (inactive)
18,CC1CC(=O)C2=C(CCC3(O)C(O)c4c(O)cccc4C(=O)C23O)C1 (centres undefined),-7.44% (inactive)
19,COC(=O)c1ccccc1O[C@@H]1O[C@H](CO)[C@@H](O)[C@H](O)[C@H]1O[C@@H]1O[C@@H](C)[C@H](O)[C@@H](O)[C@H]1O,-1.51% (inactive)
20,CCc1ccc(Cc2ccc3c(c2)[C@]2(OC3)O[C@H](CO)[C@@H](O)[C@H](O)[C@H]2O)cc1,3.62% (inactive)

row,SMILES,max response
1,OC[C@H]1O[C@@H](Oc2ccccc2)[C@H](O)[C@@H](O)[C@@H]1O,3.54% (inactive)
2,COc1cc2c(cc1OC)CC(=O)N(CCCNC[C@H]1Cc3cc(OC)c(OC)cc31)CC2,-2.44% (inactive)
3,COc1cc(O)c([C@@H](CC(=O)N2CC(C)CC(C)C2)c2ccc3c(c2)OCO3)c(OC)c1 (some centres undefined),-11.1% (inactive)
4,C=CC/C=C\C/C=C\CCCCCCCc1cccc(O)c1C(=O)O,3.56% (inactive)
5,Cc1ccc(-c2ccc3c(ccc4sc5c(c43)NC[C@@H](C)NC5=O)n2)cn1,-8.25% (inactive)
6,C[C@@H]1C(=O)OC[C@H]2C(C(=O)O)=C[C@@H]3CC(C)(C)C[C@]312,3.35% (inactive)
7,C[C@H]1CC(=O)Nc2cccc(-c3cnn(C(C)(C)C)c3)c2N1,4.21% (inactive)
8,COC(=O)C(C)C1CCC2(C)C(=O)C=CC(C)(O)C2C1O (centres undefined),4.7% (inactive)
9,CC(=O)O[C@@H]1[C@@H](OC(=O)/C=C/c2ccccc2)[C@@H](OC(C)=O)[C@H](O[C@H]2[C@@H]3C=CO[C@@H](O[C@@H]4O[C@H](CO)[C@@H](O)[C@H](O)[C@H]4O)[C@@H]3[C@@]3(CO)O[C@@H]23)O[C@H]1C,-11.2% (inactive)
10,COc1cccc(C(=O)N2CCN(C(=O)COc3cccc(C)c3)CC2)c1OC,-1.12% (inactive)
11,C=C[C@H]1C(O[C@@H]2O[C@H](CO)[C@@H](O)[C@H](O)[C@H]2O)OC=C2C(=O)N3CCc4c([nH]c5ccccc45)[C@H]3C[C@H]21 (some centres undefined),2.83% (inactive)
12,C/C=C(/COC(=O)/C(C)=C/C)C(=O)OC(CC)c1ccc(OC)c(OC)c1 (centres undefined),3.4% (inactive)
13,C=C1[C@H](OC(C)=O)[C@H]2[C@@H](OC(C)=O)[C@](C)(OC(C)=O)C[C@]2(OC(C)=O)C(=O)[C@H](C)/C=C/C(C)(C)C(=O)[C@H](OC(=O)C(C)C)[C@H]1OC(C)=O,-2.43% (inactive)
14,C=CC(C)(C)C12C=C(OC)C(=O)N3C(C(C)C)C(=O)NC31N(OC)c1ccccc12 (centres undefined),-0.498% (inactive)
15,C/C1=C\CC[C@]2(C)O[C@@H]2[C@H](O)[C@H](C(C)C)[C@H](OC(=O)/C=C/c2ccccc2)C1,-5.06% (inactive)
16,c1ccc(N2CCN(CCc3nn[nH]n3)CC2)cc1,-17.8% (inactive)
17,C=C1CC2C(C)(CCC(=O)O)C(C(C)(C)O)CCC2(C)C2C(=O)OC(C)(C(=O)OC)C(=O)C12C (centres undefined),4.3% (inactive)
18,CC(C)=CCCC1(C)C=Cc2c(c(C)cc3c2[nH]c2ccccc23)O1 (centres undefined),3.9% (inactive)
19,CC1(C)CC[C@]2(C(=O)O[C@@H]3O[C@H](CO[C@@H]4O[C@H](CO)[C@@H](O)[C@H](O)[C@H]4O[C@@H]4O[C@H](CO)[C@H](O)[C@H](O)[C@H]4O)[C@@H](O)[C@H](O[C@@H]4O[C@H](CO)[C@@H](O)[C@H](O)[C@H]4O)[C@H]3O)CC[C@]3(C)C(=CCC4[C@@]5(C)CC[C@H](O[C@@H]6OC[C@@H](O)[C@H](O)[C@H]6O)[C@@](C)(C(=O)O)C5CC[C@]43C)[C@@H]2C1 (some centres undefined),-16.1% (inactive)
